Hits are enriched below; roughly 3% of the tested compounds scored in any of these assays.
CF NFkB inh – inhibitors of cystic fibrosis induced NF-kB | KKLEB NF-kB-GFP reporter, PAF-induced, GFP fluorescence overnight | inhibition, % at 5 µM | hit rate 0.86% among 360,000 | AID 588850;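 active means at least 50% inhibition at 5 µM, scaled per plate between neutral and stimulator controls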;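 further: PAF is a Pseudomonas aeruginosa culture filtrate used as stimulus; plate controls were PAF-stimulated DMSO wells for no effect and unstimulated DMSO wells for full effect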
LMP1 NFkB inh – reduces LMP1-driven NF-kappaB luciferase signal; LMP1-induced NF-kappaB luciferase reporter cells, luminescence; inhibition, % at 12.5 µM; hit rate 0.69% among 350,000; AID 504558; in the data active means inhibition above about 41%;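 further: 0% = neutral control wells and 100% = reference inhibitor control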
KKLEB cytotox – counter-screen for CF NF-kB inhibitors: cytotoxicity. KKLEB CF airway cells viability, ATPlite luminescence, overnight; hits give low values; cells stimulated with P. aeruginosa culture filtrate. activity change (cytotoxicity), % at 5 µM. hit rate 0.36% among 360,000. AID 602141;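 active means corrected activity change at or below -50% at 5 µM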
TRPM1 prom inh – inhibitors of MITF-driven TRPM1 promoter in melanoma cells; SK-MEL-5 TRPM1 promoter luciferase, 24 h; inhibition, % at 12.5 µM; hit rate 0.83% among 330,000;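 active means mean inhibition across replicates of 60% or more, whatever share of single replicates reaches that level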
Peg3 promoter – inhibitors of Peg3 promoter; inhibition, % at 20 µM; hit rate 1.7% among 360,000; HeLa PEG-Prom luciferase reporter, luminescence, overnight;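 active means inhibition of at least 50% at 20 µM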
HIF-2a inh – blocks HIF-2a reporter activity; 786-0 RCC cells HIF-2a reporter, luciferase luminescence, overnight; inhibition, % at 18.8 µM; hit rate 0.72% among 360,000;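 active means inhibition of the luminescence signal of 40% or more relative to plate controls, in a single-dose primary screen at 18.75 µM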
Mdm2-MdmX confirm – Mdm2/MdmX (human) interaction inhibition, confirmed. AID 504601. SaOS-2 split-luciferase Mdm2/MdmX complementation, luminescence. hit rate 99% among 740. inhibition, % at 8 µM. shares compounds with HIF-2a inh;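 active means mean inhibition of the luminescence signal across two replicates at or above 26 percent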
Target sequence (O15151 whole entry, looked up): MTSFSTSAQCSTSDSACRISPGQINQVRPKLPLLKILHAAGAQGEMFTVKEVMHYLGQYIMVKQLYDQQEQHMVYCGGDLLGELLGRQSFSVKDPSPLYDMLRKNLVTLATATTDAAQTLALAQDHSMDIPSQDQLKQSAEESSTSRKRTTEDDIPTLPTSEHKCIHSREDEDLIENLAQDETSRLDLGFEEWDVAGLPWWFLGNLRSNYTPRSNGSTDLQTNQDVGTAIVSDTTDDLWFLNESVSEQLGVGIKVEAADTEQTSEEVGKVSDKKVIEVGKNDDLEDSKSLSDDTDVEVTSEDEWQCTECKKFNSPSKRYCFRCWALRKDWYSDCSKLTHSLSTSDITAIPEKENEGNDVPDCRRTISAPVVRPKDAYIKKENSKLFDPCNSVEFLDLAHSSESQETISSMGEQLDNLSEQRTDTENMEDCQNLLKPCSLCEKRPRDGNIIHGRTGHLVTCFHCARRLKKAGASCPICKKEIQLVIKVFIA
Target sequence (Q00987 whole entry, looked up): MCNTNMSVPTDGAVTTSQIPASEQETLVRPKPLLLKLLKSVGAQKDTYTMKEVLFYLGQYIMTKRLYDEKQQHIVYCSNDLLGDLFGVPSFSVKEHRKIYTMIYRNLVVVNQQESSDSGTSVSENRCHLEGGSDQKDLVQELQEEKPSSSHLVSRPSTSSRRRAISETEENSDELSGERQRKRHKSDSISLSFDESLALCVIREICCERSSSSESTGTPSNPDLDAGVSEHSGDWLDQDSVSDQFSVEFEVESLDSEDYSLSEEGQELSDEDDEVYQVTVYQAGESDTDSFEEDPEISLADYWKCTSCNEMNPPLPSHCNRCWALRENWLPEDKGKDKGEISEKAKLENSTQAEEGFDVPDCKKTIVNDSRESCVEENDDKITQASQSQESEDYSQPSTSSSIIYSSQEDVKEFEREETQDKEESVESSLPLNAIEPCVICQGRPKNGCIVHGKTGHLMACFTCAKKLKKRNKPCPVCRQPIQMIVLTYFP
HIF-2a conf – confirmation of HIF-2a inhibitors | shares compounds with HIF-2a inh | hit rate 56% among 1,800 | inhibition, % at 18.8 µM | AID 651580 | 786-0 RCC cells, HIF-2a luciferase reporter luminescence, overnight;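 active means mean inhibition across four replicates of at least 40 percent at the single tested concentration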
HIF-1a counter – inhibits HIF-1a reporter, a counter-screen for HIF-2a inhibitors; inhibition, % at 18.8 µM; hit rate 72% among 1,800; MiaPaCa-2 HIF-1a luciferase reporter, desferoxamine, overnight; shares compounds with HIF-2a inh;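 active means mean inhibition of the reporter signal across four replicates at the single tested dose of 50% or more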
* hit, by the source's call.

Results for Cc1ccc(-n2nnc3c(=O)oc4ccccc4c32)cc1 ?
CF NFkB inh: 18.1; LMP1 NFkB inh: 5.2; KKLEB cytotox: 0.6; TRPM1 prom inh: 52.2; Peg3 promoter: 49.5; HIF-2a inh: 52.0*; HIF-2a conf: 14.5; HIF-1a counter: 29.5

How did CN1CCN(Cc2nc3ccccc3c(=O)n2Cc2nc(-c3ccc4ccccc4c3)cs2)CC1 do in these assays?
CF NFkB inh: 4.5; LMP1 NFkB inh: 5.6; KKLEB cytotox: -44.7; TRPM1 prom inh: 88.1*; Peg3 promoter: 105.3*; HIF-2a inh: 62.4*; HIF-2a conf: -9.6; HIF-1a counter: 105.8*

How did COC(=O)c1ccc(CN(c2ccc(C(=O)O)c(O)c2)S(=O)(=O)c2ccc(Cl)c([N+](=O)[O-])c2)cc1 do in these assays?
CF NFkB inh: 23.0; LMP1 NFkB inh: 2.0; KKLEB cytotox: -4.6; TRPM1 prom inh: -7.4; Peg3 promoter: 54.9*; HIF-2a inh: 76.5*; HIF-2a conf: 5.4; HIF-1a counter: 57.2*

Results for Cn1nnnc1Sc1ncnc2scc(-c3ccc(Cl)cc3)c12 ?
CF NFkB inh: 30.0; LMP1 NFkB inh: 32.3; KKLEB cytotox: -42.6; TRPM1 prom inh: 90.3*; Peg3 promoter: 94.7*; HIF-2a inh: 85.5*; Mdm2-MdmX confirm: 103.2*; HIF-2a conf: 99.3*; HIF-1a counter: 102.0*

What do the screens show for `CSc1ncc(Cl)c(C(=O)Nc2cccc(C)c2)n1`?
CF NFkB inh: -10.4; LMP1 NFkB inh: -3.1; KKLEB cytotox: 4.4; TRPM1 prom inh: 14.0; Peg3 promoter: 4.3; HIF-2a inh: -15.1

What do the screens show for `CCn1c2ccccc2c2cc(NC(=O)CSc3nnc(-c4ccc(OC)c(OC)c4)n3N)ccc21`?
CF NFkB inh: 1.6; LMP1 NFkB inh: -6.3; KKLEB cytotox: 8.8; TRPM1 prom inh: 11.4; Peg3 promoter: 18.8; HIF-2a inh: 6.8

How did COc1ccc(NC(=O)C(c2cc3ccccc3o2)n2c(=O)c(-c3cc4ccccc4[nH]3)nc3ccccc32)cc1 (configuration not stated) do in these assays?
HIF-2a inh: -82.5

Results for COc1ccc(Br)cc1C(C[N+](=O)[O-])c1c(N)n(C)c(=O)n(C)c1=O (configuration not stated) ?
CF NFkB inh: -8.2; LMP1 NFkB inh: 6.6; KKLEB cytotox: -7.8; TRPM1 prom inh: 80.1*; Peg3 promoter: 67.9*; HIF-2a inh: 58.2*; HIF-2a conf: 20.9; HIF-1a counter: 86.3*

Results for C=CCn1c(Sc2ncc([N+](=O)[O-])s2)n[nH]c1=O ?
CF NFkB inh: 14.5; LMP1 NFkB inh: inconclusive; KKLEB cytotox: 16.8; TRPM1 prom inh: 82.1*; Peg3 promoter: 102.2*; HIF-2a inh: 92.5*; Mdm2-MdmX confirm: 102.7*

How did CC(C)(C)NC(=O)CSc1nc(O)cc(=O)[nH]1 do in these assays?
CF NFkB inh: -19.7; LMP1 NFkB inh: -12.8; KKLEB cytotox: 21.7; TRPM1 prom inh: 7.2; Peg3 promoter: 10.4; HIF-2a inh: 40.6*; HIF-2a conf: 6.1; HIF-1a counter: -1.4

Results for O=C1NCCc2c1[nH]c1ccccc21 ?
CF NFkB inh: 7.7; LMP1 NFkB inh: -1.6; KKLEB cytotox: -1.4; TRPM1 prom inh: 15.7; Peg3 promoter: 8.8; HIF-2a inh: -1.0

What do the screens show for `Cc1ccccc1CS(=O)(=O)c1ncc(Cl)c(C(=O)Nc2ccc(F)cc2)n1`?
CF NFkB inh: 88.6*; LMP1 NFkB inh: 52.1*; KKLEB cytotox: -98.6*; TRPM1 prom inh: 91.0*; Peg3 promoter: 107.5*; HIF-2a inh: 92.6*; Mdm2-MdmX confirm: 103.0*; HIF-2a conf: 74.3*; HIF-1a counter: 51.0*

How did S=C(c1ccc(-c2ccccc2)cc1)N1CCOCC1 do in these assays?
CF NFkB inh: 1.8; LMP1 NFkB inh: 3.3; KKLEB cytotox: -11.0; TRPM1 prom inh: -10.7; Peg3 promoter: 22.6; HIF-2a inh: 86.2*; HIF-2a conf: 89.2*; HIF-1a counter: 53.5*

Results for COc1ccc(N(C)S(=O)(=O)c2cccc(C(=O)OCC(=O)Nc3cc(C)ccc3OC)c2)cc1 ?
CF NFkB inh: 22.6; LMP1 NFkB inh: 4.4; KKLEB cytotox: -1.0; Peg3 promoter: 35.5; HIF-2a inh: -3.0

Results for Cc1nn(C)c(C)c1CN(C)C(=O)c1nn2c(c1Br)NC(c1cccs1)CC2C(F)(F)F (configuration not stated) ?
CF NFkB inh: 9.9; LMP1 NFkB inh: 11.7; KKLEB cytotox: -2.0; TRPM1 prom inh: 14.9; Peg3 promoter: 23.9; HIF-2a inh: 25.9

What do the screens show for `CC1(C(=O)NCc2ccccc2)CCC(=O)N1CCCn1ccnc1` (configuration not stated)?
CF NFkB inh: -8.5; KKLEB cytotox: -3.5; Peg3 promoter: 6.7; HIF-2a inh: 0.8

How did CC1(C)CC1C(=O)Nc1ccc([N+](=O)[O-])cc1Br (configuration not stated) do in these assays?
CF NFkB inh: 8.9; LMP1 NFkB inh: -3.7; KKLEB cytotox: -3.6; TRPM1 prom inh: -19.5; Peg3 promoter: -13.9; HIF-2a inh: -13.1

What do the screens show for `Oc1ccccc1N=Nc1nc(-c2ccccc2)c(-c2ccccc2)[nH]1`?
CF NFkB inh: 81.4*; LMP1 NFkB inh: 84.2*; KKLEB cytotox: 2.4; TRPM1 prom inh: 80.4*; Peg3 promoter: 48.7; HIF-2a inh: 17.3; Mdm2-MdmX confirm: 86.7*

Results for COc1ccc(NC(=O)C(c2ccc(OC)cc2)n2c(=O)c(-c3cc4ccccc4[nH]3)nc3ccccc32)cc1 (configuration not stated) ?
HIF-2a inh: -98.8

Results for COc1ccc(C)cc1Nc1n[n+](-c2ccccc2)c(-c2c(Cl)cccc2Cl)s1 ?
Mdm2-MdmX confirm: 98.0*

Results for CCCC(=O)OCCNc1cc(Sc2nccn2C)c2nonc2c1[N+](=O)[O-] ?
CF NFkB inh: 47.7; LMP1 NFkB inh: 9.8; KKLEB cytotox: -1.0; TRPM1 prom inh: 101.0*; Peg3 promoter: 110.4*; HIF-2a inh: 86.7*; HIF-2a conf: 81.8*; HIF-1a counter: 103.8*

Screens as filed in PubChem BioAssay.
